High-throughput results from PubChem BioAssay.
The list is not random: actives were taken first. Their share in the collection is about 3.9%.
BoNT-F LC inh: BoNT F light chain protease inhibition | Multiplex microsphere protease cleavage assay, flow cytometry | inhibition, % at 10 µM | 0.22% of 360,000 active | AID 588497; in the data active = inhibition above about 35%, passing the limit was not always enough; inconclusive = no clear call, values can overlap the other calls; note: plate controls were buffer without enzyme for full effect and enzyme alone for no effect
Vc quorum ag: induces V. cholerae light production without autoinducers; V. cholerae BH1578 lux reporter, luminescence, 6 h; activation, % at 18.7 µM; 0.16% of 350,000 active; in the data active = activation mostly above about 9.7%, no sharp cut-off; inconclusive = no clear call, values can overlap the other calls; inactive = mostly below about 3.7%
Bead autofluor: flagged as autofluorescent in microsphere protease counterscreen; compound autofluorescence counterscreen, microsphere flow cytometry; stronger effect = higher value; fluorescence intensity (test concentration not listed); 3.1% of 360,000 active; in the data active = fluorescence intensity above about 16000; inconclusive = no clear call, values can overlap the other calls
MazEF act: activators of E. coli MazEF toxin-antitoxin RNase. activation, % at 20 µM. 0.32% of 350,000 active. FAM/BHQ RNA-DNA oligo cleavage fluorescence, 5 h; in the data active = activation above about 50%
Target sequence (P0AE70 whole entry, looked up): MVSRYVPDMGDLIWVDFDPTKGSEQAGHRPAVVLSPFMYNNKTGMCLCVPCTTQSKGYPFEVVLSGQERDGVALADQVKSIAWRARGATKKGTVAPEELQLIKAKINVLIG
BoNT A protease: inhibitors of Botulinum neurotoxin A light chain protease | AID 588499 | multiplex microsphere protease substrate cleavage, flow cytometry | inhibition, % at 10 µM | 0.17% of 360,000 active; note: plate controls were buffer without enzyme for full effect and enzyme alone for no effect
Anthrax LF inh2: anthrax lethal factor protease inhibition. P15917. multiplex microsphere protease cleavage assay, LF. inhibition, % at 10 µM. 0.12% of 360,000 active. AID 588501; note: plate controls were buffer without enzyme for full effect and enzyme alone for no effect
Active calls of the source: *; i = inactive; ? = inconclusive; . = no result given. Cut-off read from the data, not from the text of the source, unless noted: active = inhibition above about 30%; inconclusive = no clear call, values can overlap the other calls; inactive = below that.

SMILES	BoNT-F LC inh	Vc quorum ag	Bead autofluor	MazEF act	BoNT A protease	Anthrax LF inh2
CCOC(=O)c1sc(-c2ccc(Br)cc2)cc1N	1.7	-1.8	18598*	-1.1	3.8	-2.8
O=C(CCc1nc(-c2ccccc2)no1)NC1CCCCC1	3.6	-0.4	21669*	-2.6	3.8	-4.7
Cc1ccc(CNc2nc3ccc(C)cc3n3cnnc23)cc1	0.1	.	6265	13.9	-0.2	-1.3
O=C(CCc1ccc(S(=O)(=O)N2CCOCC2)cc1)N1CCCC1	-3.2	-2.4	23425*	4.0	?	-2.0
COc1cc2c(cc1NC(=O)C(C)N1CCN(S(=O)(=O)c3ccccc3[N+](=O)[O-])CC1)oc1ccccc12 (centres undefined)	2.7	-1.0	16091	1.2	1.4	-0.3
CN(CC(=O)Nc1ccc(Cl)c(C(F)(F)F)c1)C(=O)c1ccc2c(c1)NC(=O)CS2	-2.9	-2.5	2768	-7.7	5.8	3.1
COC(=O)c1[nH]c2cc(OC)ccc2c1NC(=O)CCN1CCN(c2ccccc2)CC1	1.3	i	23523*	7.1	0.4	-2.2
CCOC(=O)/C=C1\Nc2ccccc2OC1=O	2.9	-0.7	2499	2.0	-1.0	-1.6
CC(C)(C)C(=O)Nc1ccccc1C(=O)Nc1cc(Cl)ccc1Cl	-1.4	i	23417*	-4.9	-1.0	-1.3
C=C(C)CSc1nc2ncccc2[nH]1	0.8	-4.5	2814	5.0	-0.1	1.0
Cc1cc(N)nc2nc(C(F)(F)F)nn12	1.0	-0.1	3245	-0.3	-0.1	-4.4
COC(=O)CCCCCCCC(=O)Nc1nnc(C(F)(F)F)s1	2.2	-0.9	5893	3.8	-0.1	0.6
O=C(CSc1nc2ccccc2c(=O)n1Cc1ccco1)N1CCCCCC1	-4.1	i	21631*	0.2	?	-12.3
Cn1cc(-c2nnnn2-c2ccc(Cl)cc2)c(C(F)(F)F)n1	1.1	i	23367*	1.1	0.7	-0.8
COc1ccccc1NC(=O)CN(C)S(=O)(=O)c1cc(C)ccc1OC	1.5	-0.2	16552*	-0.6	-0.1	1.0
CCOC(=O)CSc1ccc2ccccc2n1	0.4	-1.1	3897	-9.7	0.2	1.6
COc1ccccc1Oc1nc([N+](=O)[O-])nn1CC(N)=O	5.5	-0.3	4427	-1.8	-0.9	9.8
CCCCOc1ccc(NC(=O)C2CC=CCC2C(=O)O)cc1 (centres undefined)	-18.5	-1.0	6846	-8.7	-1.4	-0.3
C=C(C)CSc1nnc(-c2cccc(Cl)c2)n1N	5.2	i	21220*	3.1	3.5	-3.4
O=C(Nc1ccc2c(c1)OCCO2)c1cccc(S(=O)(=O)N2CCCCC2)c1	-2.6	0.5	21092*	11.6	?	-4.5
CSCC[C@H](NC(=O)OC(C)(C)C)C(=O)N1CCC(C(=O)N[C@@H](C)C(=O)O)CC1	0.3	i	20586*	-1.7	?	0.4
O=C(COC(=O)c1cc[n+]([O-])cc1)Nc1ccc(Cl)cc1C(F)(F)F	8.6	i	4349	0.5	4.1	-1.1
COc1ccccc1N1CCN(c2cc(=O)n(-c3ccccc3Cl)c(=O)[nH]2)CC1	-7.4	-0.2	21673*	-3.7	-5.1	-4.3
COc1ccc(-c2nnc(-c3ccc(N)cc3)o2)cc1	7.2	-0.7	9135	4.9	1.0	-5.7
CCc1cccc2c(C(=O)CSc3nncn3-c3ccc(OC)cc3)c[nH]c12	3.6	-0.6	2304	5.0	0.8	1.3
SMILES	BoNT-F LC inh	Vc quorum ag	Bead autofluor	MazEF act	BoNT A protease	Anthrax LF inh2
Cc1ccc(OCCCCN2CCCC(C)C2)c([N+](=O)[O-])c1 (centres undefined)	-3.5	-0.5	3894	1.9	-0.3	-2.2
Cn1cncc1C#Cc1ccc2cc(C3(O)CCCCC3)oc(=O)c2c1	1.1	-0.6	3290	76.3*	-0.4	-0.6
COc1ccc(CNc2cc(C)nc3ncnn23)c(OC)c1	-1.5	-0.2	22962*	-4.7	-2.1	-2.1
O=C(C1CCN(S(=O)(=O)c2ccc(F)cc2)CC1)N1CC=C(c2ccccc2)CC1	4.5	-3.0	17943*	2.4	4.3	-13.3
CCOC(=O)c1[nH]c2ccccc2c1NC(=S)Nc1cccc(C)c1	-13.1	-0.1	4472	7.9	-0.7	3.7
O=C(CSCc1n[nH]c(=O)[nH]1)NCCOc1cccc(Oc2ccccc2)c1	-4.5	-1.8	19843*	-3.0	-1.0	0.9
C=C(C)CNC(=S)NNC(=O)c1ccc(Br)cc1	0.5	i	8013	6.4	-0.4	-0.4
CN(C)/C=N/c1ncc(C(=O)c2ccc(Cl)cc2)s1	1.1	5.3	22056*	0.9	0.9	2.3
COc1ccc(CN2C(=O)c3cccnc3C2Nc2ccc(OC)c(Cl)c2)cc1 (centres undefined)	2.4	i	22056*	9.2	?	-0.5
CCN1CCN(c2nc3c(C)cccn3c(=O)c2/C=C(\C#N)C(=O)NCCOC)CC1	-8.2	-0.5	4119	7.6	-1.8	-9.2
CC(C)CN1CCC1(C)C(=O)Nc1cccc(C#N)c1 (centres undefined)	2.5	0.7	3732	.	-0.1	0.9
CCOc1ccc(NC(=S)N2CCC(NC(=O)c3ccco3)CC2)cc1	8.4	-4.8	3763	1.1	-0.3	-2.1
CCc1nc2c(OCc3cc(Cl)cc(Cl)c3)cccn2c1N(C)C(=O)c1cccc(OC)c1	-0.7	i	3817	.	0.1	-1.0
FC(F)(F)c1ccc(/C=N/N2CCN(Cc3cccc4ccccc34)CC2)cc1	-9.2	0.2	17471*	0.6	-3.7	-9.1
Cc1ccccc1-n1c(SCc2c(C)noc2C)nnc1-c1cccnc1	11.1	-0.5	9980	70.1*	8.9	3.7
CN(CCNC(=O)c1ccc(CS(=O)(=O)c2c(Cl)cccc2Cl)o1)CCc1ccccc1	-8.6	i	6691	6.8	-2.2	-3.6
CCOc1cc(/C=C2/C(=N)N3C(=NC2=O)SN=C3S(=O)(=O)C(C)C)ccc1OC(=O)c1ccco1	-0.8	-1.7	6340	61.8*	1.6	-0.4
O=C(Nc1ccccc1)NC1(C(=O)NCc2ccc3c(c2)OCO3)CCCCC1	2.0	i	22677*	-3.3	1.0	-0.9
COc1cc(C2C(C#N)=C(N)Oc3c2ccc2ccccc32)ccc1OCC(=O)Nc1ccccc1C (centres undefined)	-0.4	-2.9	22354*	1.9	?	-1.0
COc1cc(C(=O)N(Cc2cccc(Cl)c2)C2CCS(=O)(=O)C2)cc(OC)c1OC (centres undefined)	7.2	.	8102	-2.3	1.3	1.8
O=C(NCCCN1CCCC1=O)c1ccc2c(c1)NC(=O)C(N1CCOCC1)S2 (centres undefined)	-1.7	1.8	2326	-19.2	0.1	0.7
CNC(=O)COC(=O)c1cc2c(C)nn(-c3ccc(F)cc3)c2s1	-3.1	-0.4	16925*	-2.2	-1.2	-0.6
CC(=O)Nc1ccc(C(=O)NNC(=O)CCc2ccccc2)cc1	-2.6	-0.2	23567*	-2.5	-2.0	-1.8
